# Source: PubChem BioAssay (Tox21)
# Values without a mark were called inactive. Inconclusive results are not listed. Where a call stands in place of a potency, no number is given. Active and inactive are the calls of the source. Unless noted, calls come from the whole dose curve; as a rule, active = well fitted curve in the direction sought with a large enough effect in the repeat runs; inconclusive = weak or mixed curves; inactive = no such curve, though single readings can be large; an effect the other way counts as inactive or inconclusive.
# Key:
# [1] = A CellTox Green Cytotoxicity Assay to monitor cytotoxicity in HEK293 cells - 32 hour (AID 1224881); note: nearly all actives have a fitted effect of over 40% in size
# Method in brief: (§1)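 Homogeneous no-lysis format: HEK293 cell suspension mixed with CellTox Green reagent, seeded, incubated 5 h at 37 C/5% CO2, then dosed by pintool with compound in DMSO.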
# [2] = A CellTox Green Cytotoxicity Assay to monitor cytotoxicity in HEK293 cells - 8 hour (AID 1224884); note: nearly all actives have a fitted effect of over 35% in size
# Method in brief: as §1
# [3] = qHTS RealTime-Glo MT Cell Viability Assay in HEK293 cells - 24 hour (AID 1224886); note: nearly all actives have a fitted effect of over 50% in size; note: potency is the fitted concentration of half-maximal effect; for activity change, negative = cytotoxicity: top concentration of the series differs between compounds
# Method in brief: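 HEK293 cells seeded with NanoLuc/prosubstrate reagent, rested 5 h at 37 C, then dosed and kept at 37 C up to 40 h. Nonlytic real-time luminescence from viable cells read at 0, 8, 16, 24, 32 and 40 h.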
# [4] = qHTS RealTime-Glo MT Cell Viability Assay in HEK293 cells - 8 hour (AID 1224887); note: top concentration of the series differs between compounds; nearly all actives have a fitted effect of over 50% in size
# Method in brief: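 Measured as luminescence from the same continuously cultured HEK293 wells at successive time points (0, 8, 16, 24, 32, 40 h) after compound addition. Reagent present from seeding; dosing at 5 h; incubation 37 C.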
# [5] = A CellTox Green Cytotoxicity Assay to monitor cytotoxicity in HEK293 cells - 16 hour (AID 1224888); note: nearly all actives have a fitted effect of over 35% in size
# Method in brief: as §1
# [6] = qHTS RealTime-Glo MT Cell Viability Assay in HepG2 cells - 0 hour (AID 1224889); note: nearly all actives have a fitted effect of over 50% in size
# Method in brief: (§2)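 HepG2 cells (600/well) were dispensed with RealTime-Glo reagents, incubated 5 h at 37 °C, then treated with compounds in DMSO for up to 40 h. Nonlytic NanoLuc luminescence reflecting viable cells was read at each stated time point.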
# [7] = A CellTox Green Cytotoxicity Assay to monitor cytotoxicity in HepG2 cells - 8 hour (AID 1224890); note: nearly all actives have a fitted effect of over 45% in size
# Method in brief: (§3)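 Fluorescent DNA-binding dye, 600 HepG2 cells/well, 5 h preincubation then compound in DMSO; same plates read at 0–40 h, 37 C.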
# [8] = qHTS assay to identify small molecule antagonists of the estrogen receptor alpha (ER-alpha) signaling pathway using the BG1 cell line in the presence of 0.1 nM 17-beta-estradiol - cell viability counter screen (AID 1259241); note: nearly all actives have a fitted effect of over 40% in size
# Method in brief: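 VM7Luc4E2 cells (endogenous full-length ER-alpha, 4xERE-luciferase), cultured 5 days in charcoal-stripped serum, exposed to compounds with 0.1 nM 17beta-estradiol (final) for 22 hr at 37C. Viability read in same wells as live-cell protease fluorescence after 30 min.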
# [9] = qHTS assay to identify small molecule antagonists of the androgen receptor (AR) signaling pathway using the MDA cell line in the presence of 0.5 nM R1881 - cell viability counter screen (AID 1259242); note: nearly all actives have a fitted effect of over 45% in size
# Method in brief: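 Human breast carcinoma MDA-kb2 cells, cultured without CO2, receive compounds alongside 0.5 nM (final) R1881 agonist. After 16 hr at 37C, viability is taken as live-cell protease signal.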
# [10] = target: Estrogen receptor (Homo sapiens) (UniProt P03372); assay: qHTS assay to identify small molecule antagonists of the estrogen receptor alpha (ER-alpha) signaling pathway using the BG1 cell line in the presence of 0.1 nM 17-beta-estradiol (AID 1259244); note: nearly all actives have a fitted effect of over 50% in size; note: potency is the fitted concentration of half-maximal effect
# Estrogen receptor (Homo sapiens), sequence (P03372 whole entry, looked up): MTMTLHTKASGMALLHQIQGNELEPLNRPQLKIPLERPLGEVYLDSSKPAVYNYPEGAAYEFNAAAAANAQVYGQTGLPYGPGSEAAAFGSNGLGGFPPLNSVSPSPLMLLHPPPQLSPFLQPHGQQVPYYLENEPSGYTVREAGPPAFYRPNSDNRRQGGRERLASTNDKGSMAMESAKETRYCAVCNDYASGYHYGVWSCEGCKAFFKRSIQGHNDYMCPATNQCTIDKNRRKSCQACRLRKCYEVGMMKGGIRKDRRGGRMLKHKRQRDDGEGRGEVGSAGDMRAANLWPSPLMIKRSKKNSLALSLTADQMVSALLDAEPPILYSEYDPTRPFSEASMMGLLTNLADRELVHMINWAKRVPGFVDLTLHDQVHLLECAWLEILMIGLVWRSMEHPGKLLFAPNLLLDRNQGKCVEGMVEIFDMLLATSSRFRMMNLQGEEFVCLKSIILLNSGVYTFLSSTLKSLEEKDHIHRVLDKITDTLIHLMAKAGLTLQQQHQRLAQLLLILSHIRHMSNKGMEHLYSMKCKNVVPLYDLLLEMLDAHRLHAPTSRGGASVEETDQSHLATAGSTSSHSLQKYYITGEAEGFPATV
# Method in brief: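 Seeding of stripped-serum-adapted VM7Luc4E2 cells, 24 h attachment, compound transfer, then 0.1 nM final 17beta-estradiol; after 22 h incubation, ONE-Glo reagent and luminescence reading.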
# [11] = qHTS assay to identify small molecule HDAC inhibitors (AID 1259364);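 note: wild-type HCT-116 cells with endogenous class I/II HDAC activity; top concentration of the series differs between compounds; nearly all actives have a fitted effect of over 45% in size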
# Method in brief: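 After a 2 hr compound incubation (37C, 5% CO2), HCT-116 cells seeded at 1,500/well the day before received HDAC-Glo reagent; signal read as luminescence after 30 min at room temperature.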
# [12] = qHTS assay to identify small molecule HDAC inhibitors - cell viability counter screen (AID 1259365)
# Method in brief: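 Wild-type HCT-116 cells, 1,500/well, cultured overnight, then compound-treated 2 h at 37 C. Viability measured as ATP luminescence with CellTiter-Glo after 30 min at room temperature.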
# [13] = qHTS assay to identify small molecule antagonists of the sonic hedgehog signaling (Shh) pathway - cell viability counter screen (AID 1259367); note: nearly all actives have a fitted effect of over 55% in size
# Method in brief: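 Cytotoxicity was assessed in parallel with Shh reporter activity by measuring live-cell protease fluorescence (CellTiter-Fluor) in NIH/3T3 cells stably carrying Gli1-Luc, treated with compound under conditioned medium stimulation for 23 hr plus 1 hr reagent incubation.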
# [14] = qHTS assay to identify small molecule agonists of the sonic hedgehog signaling (Shh) pathway (AID 1259368; calls by dose curve;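 note: NIH/3T3-derived 3T3Gli1-Luc cells carrying a stable Gli1-driven firefly luciferase reporter; series mostly up to about 92 µM; nearly all actives have a fitted effect of over 15% in size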)
# Method in brief: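 Stable NIH/3T3 Gli1-Luc reporter clone; 24 hr cpd exposure after a 4 hr settling period; luminescence endpoint.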
# [15] = A CellTox Green Cytotoxicity Assay to monitor cytotoxicity in HepG2 cells - 0 hour (AID 1224882); note: nearly all actives have a fitted effect of over 35% in size
# Method in brief: as §3
# [16] = A CellTox Green Cytotoxicity Assay to monitor cytotoxicity in HepG2 cells - 32 hour (AID 1224883); note: nearly all actives have a fitted effect of over 50% in size; note: potency is the fitted concentration of half-maximal effect
# Method in brief: as §3
# [17] = qHTS RealTime-Glo MT Cell Viability Assay in HepG2 cells - 16 hour (AID 1224885); note: nearly all actives have a fitted effect of over 50% in size
# Method in brief: as §2
# [18] = qHTS assay to identify small molecule agonists of the sonic hedgehog signaling (Shh) pathway - cell viability counter screen (AID 1259366); note: nearly all actives have a fitted effect of over 50% in size; note: potency is the fitted concentration of half-maximal effect
# Method in brief: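 NIH/3T3-derived Gli1-Luc reporter cells, 2,000 per well, received compound after 4 h and were treated about 23 h at 37C. Viability measured in the same wells by CellTiter-Fluor fluorescence after 1 h.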
# [19] = target: Androgen receptor (Homo sapiens) (UniProt P10275); assay: qHTS assay to identify small molecule antagonists of the androgen receptor (AR) signaling pathway using the MDA cell line in the presence of 0.5 nM R1881 (AID 1259243); note: nearly all actives have a fitted effect of over 50% in size
# Androgen receptor (Homo sapiens), sequence (P10275 whole entry, looked up): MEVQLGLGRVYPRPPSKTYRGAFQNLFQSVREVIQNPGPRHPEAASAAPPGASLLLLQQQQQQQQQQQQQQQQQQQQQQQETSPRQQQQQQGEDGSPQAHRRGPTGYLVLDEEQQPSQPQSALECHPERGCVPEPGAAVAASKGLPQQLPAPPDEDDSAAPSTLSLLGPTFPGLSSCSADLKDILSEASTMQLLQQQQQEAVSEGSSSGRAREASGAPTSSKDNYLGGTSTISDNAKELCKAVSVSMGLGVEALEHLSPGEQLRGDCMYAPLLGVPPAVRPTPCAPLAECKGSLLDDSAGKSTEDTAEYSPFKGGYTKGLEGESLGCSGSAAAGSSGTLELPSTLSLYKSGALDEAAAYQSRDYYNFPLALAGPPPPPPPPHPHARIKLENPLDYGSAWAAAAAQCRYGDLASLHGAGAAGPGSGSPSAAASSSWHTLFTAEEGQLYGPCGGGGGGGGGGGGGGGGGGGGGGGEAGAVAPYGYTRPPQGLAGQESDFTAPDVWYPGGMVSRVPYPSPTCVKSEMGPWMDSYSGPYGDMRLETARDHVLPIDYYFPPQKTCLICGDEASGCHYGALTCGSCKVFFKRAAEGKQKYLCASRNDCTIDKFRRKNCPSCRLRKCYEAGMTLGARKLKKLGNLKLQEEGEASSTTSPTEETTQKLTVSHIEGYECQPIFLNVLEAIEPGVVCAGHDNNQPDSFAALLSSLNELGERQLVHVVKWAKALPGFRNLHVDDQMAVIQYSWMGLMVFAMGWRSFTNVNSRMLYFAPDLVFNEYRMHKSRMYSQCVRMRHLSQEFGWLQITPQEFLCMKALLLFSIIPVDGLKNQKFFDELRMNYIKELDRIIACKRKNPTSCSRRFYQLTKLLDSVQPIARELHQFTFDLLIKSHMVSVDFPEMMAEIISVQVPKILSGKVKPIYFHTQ
# Method in brief: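 Cells: MDA-kb2 (MMTV-luc). Stimulus: 0.5 nM R1881. Time: 16 hr, 37C, no CO2. Detection: ONE-Glo luminescence after 30 min at RT.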
# [20] = qHTS assay to identify small molecule phospholipidosis (PLD) inducers (AID 1259344; active = well fitted curve in the direction sought with a large enough effect; an effect the other way counts as inactive or inconclusive)
# Method in brief: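 Cells (HepG2, 900 per well) attach for 4 h, receive LipidTOX Red and compound together, incubate 24 h at 37 C, are fixed 30 min with paraformaldehyde/Hoechst, then imaged at one site per well.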
structure (smiles),measurement,setting,value
c1ccc(CNCc2ccccc2)cc1,Potency,[1],inactive
same,Potency,[2],inactive
same,Potency,[3],inactive
same,Potency,[4],inactive
same,Potency,[5],inactive
same,Potency,[6],inactive
same,Potency,[7],inactive
same,Potency,[8],inactive
same,Potency,[9],inactive
same,Potency,[10],inactive
same,Potency,[11],inactive
same,outcome,[12],inactive
same,Potency,[13],inactive
same,outcome,[14],inactive
COCCCCCCCCOCCC[Si](C)(O[Si](C)(C)C)O[Si](C)(C)C,Potency,[15],inactive
same,Potency,[16],21.9 µM (active)
same,Potency,[2],inactive
same,Potency,[17],inactive
same,Potency,[3],2.45 µM (active)
same,Potency,[4],inactive
same,Potency,[5],inactive
same,Potency,[6],inactive
same,Potency,[7],inactive
same,Potency,[10],17.2 µM (active)
same,Potency,[11],inactive
same,outcome,[12],inactive
same,Potency,[18],inactive
same,Potency,[13],inactive
same,outcome,[14],inactive
CCOc1nc2cccc(C(=O)O)c2n1Cc1ccc(-c2ccccc2-c2nn[nH]n2)cc1,Potency,[15],inactive
same,Potency,[16],inactive
same,Potency,[2],inactive
same,Potency,[17],inactive
same,Potency,[3],inactive
same,Potency,[4],inactive
same,Potency,[5],inactive
same,Potency,[6],inactive
same,Potency,[7],inactive
same,Potency,[8],inactive
same,Potency,[9],inactive
same,Potency,[19],inactive
same,Potency,[10],inactive
same,Potency,[20],inactive
same,Potency,[11],inactive
same,outcome,[12],inactive
same,Potency,[18],inactive
same,Potency,[13],inactive
same,outcome,[14],inactive
CN(C)CCCNCCCN,Potency,[1],inactive
same,Potency,[2],inactive
same,Potency,[17],inactive
same,Potency,[3],inactive
same,Potency,[4],inactive
same,Potency,[5],inactive
same,Potency,[6],inactive
same,Potency,[7],inactive
same,Potency,[8],inactive
same,Potency,[9],inactive
same,Potency,[10],inactive
same,Potency,[11],inactive
same,outcome,[12],inactive
same,Potency,[18],27.2 µM (active)
same,Potency,[13],inactive
same,outcome,[14],inactive
CC1(C)CCC(C)(C)c2cc(NC(=O)c3ccc(C(=O)O)cc3)ccc21,Potency,[1],inactive
same,Potency,[16],inactive
same,Potency,[2],inactive
same,Potency,[17],inactive
same,Potency,[5],inactive
same,Potency,[6],inactive
same,Potency,[7],inactive
same,Potency,[8],inactive
same,Potency,[9],inactive
same,Potency,[20],inactive
same,Potency,[11],inactive
same,outcome,[12],inactive
same,Potency,[13],inactive
same,outcome,[14],inactive
CNS(=O)(=O)Cc1ccc2[nH]cc(CCN(C)C)c2c1,Potency,[1],inactive
same,Potency,[2],inactive
same,Potency,[17],inactive
same,Potency,[3],inactive
same,Potency,[4],inactive
same,Potency,[5],inactive
same,Potency,[6],inactive
same,Potency,[7],inactive
same,Potency,[8],inactive
same,Potency,[9],inactive
same,Potency,[20],inactive
same,Potency,[11],inactive
same,outcome,[12],inactive
same,Potency,[18],inactive
same,Potency,[13],inactive
same,outcome,[14],inactive
CC(C)c1ccc2c(C(C)C)cc(C(C)C)c(S(=O)(=O)O)c2c1,Potency,[15],inactive
same,Potency,[16],inactive
same,Potency,[2],inactive
same,Potency,[17],inactive
same,Potency,[3],inactive
same,Potency,[4],inactive
same,Potency,[5],inactive
same,Potency,[6],inactive
same,Potency,[7],inactive
same,Potency,[8],inactive
same,Potency,[9],inactive
same,Potency,[19],inactive
same,Potency,[10],inactive
same,Potency,[11],inactive
same,outcome,[12],inactive
same,Potency,[18],inactive
same,Potency,[13],inactive
same,outcome,[14],inactive
O=C(CCN1CCN2CCCC2C1)N1c2ccccc2Sc2ccc(Cl)cc21 (stereo unspecified),cytotoxicity increase,[1],1.45% [at 15.8 µM]
same,cytotoxicity increase,[2],-4.39% [at 15.8 µM]
same,"activity change, negative = cytotoxic",[17],-5.42% [at 15.8 µM]
same,"activity change, negative = cytotoxicity",[3],-17.5% [at 15.8 µM]
same,"activity change, negative = cytotoxicity",[4],-6.11% [at 15.8 µM]
same,activity change,[5],"1.83% [at 15.8 µM, hits give high values]"
same,"activity change, negative = cytotoxicity",[6],-0.655% [at 15.8 µM]
same,cytotoxicity increase,[7],7.39% [at 15.8 µM]
same,"activity change, negative = cytotoxicity",[8],-14.8% [at 19 µM]
same,"viability change, negative = cytotoxic",[9],-3.61% [at 19 µM]
same,"activity, negative = inhibition",[19],-18% [at 19 µM]
same,"activity change, negative = inhibition",[11],3.91% [at 19 µM]
same,"activity change, negative = cytotoxicity",[12],-2.44% [at 19 µM]
same,activity change,[14],-0.0401% [at 18.9 µM]
